According to PubChem BioAssay AID720532 (National Center for Advancing Translational Sciences (NCATS), 2013):
Several values for one entry are separate records, joined by “and”; a condition that tells them apart may be missing. Equal values may be shown once. The whole screen tested about 18,000 compounds, of which about 1,200 (6.7%) were called active. Roughly 16% stayed inconclusive and do not appear here. Calls follow the shape of the full dose curve; tested in HEK293 cells. The entries come from a sample that favours actives as a whole. Some structures have more than one record in an assay (separate samples or runs), and their calls can disagree.

assay: qHTS for Inhibitors of binding or entry into cells for Marburg Virus; conditions: Marburg virus pseudotype entry/binding inhibition, cell-based; series mostly up to 49.2 µM; activity change, negative = inhibition: at the top concentration
% is scaled to controls: 0 for no effect and ±100 for the full control effect; potency is read from the fitted curve at half-maximal effect.

| Molecule | activity change, negative = inhibition | Potency |
| --- | --- | --- |
| COc1ccc([C@]23Cc4cc(OC)c(OC)cc4[C@H](O2)c2c(cc(C)oc2=O)O3)cc1 | 8.88% [at 8.59 µM] (inactive) |  |
| CC1(C)O[C@@H](C(O)(c2ccccc2)c2ccccc2)[C@H](C(O)(c2ccccc2)c2ccccc2)O1 | -19% [at 8.59 µM] (inactive) |  |
| COc1ccc(C2=C(N3CCc4ccccc43)C(=O)NC2=O)cc1 | 28.3% (inactive) |  |
| CO/N=C(/C(=O)N[C@@H]1C(=O)N2C(C(=O)O)=C(Cn3nnc(C)n3)CS[C@H]12)c1csc(N)n1 | 13% (inactive) |  |
| CCCCC/C=C\C[C@H](O)/C=C/C=C/C=C/[C@@H](O)CCCC(=O)O | 2.42% (inactive) |  |
| CC(C)NC[C@H](O)c1ccc2ccccc2c1 | 3.68% (inactive) |  |
| Cc1cnc(C)c(-c2cc(F)c3c(c2)CC(CNC(=O)c2cccc(Cn4cccn4)c2)O3)n1 (stereo unspecified) | 10.3% (inactive) |  |
| CCCN(C/C=C\I)[C@@H]1CCc2cccc(O)c2C1 |  | 25.1 µM (active) |
| C=CCOC(=O)C(=C)C | 9.41% (inactive) |  |
| COc1ccc2[nH]cc(CCNc3nc(-c4cccc(NS(C)(=O)=O)c4)nc4ccccc34)c2c1 | -18.6% (inactive) |  |
| O=S1(=O)CCSCCN1Cc1ccccc1F | 20.8% (inactive) |  |
| CC(=O)Oc1c2c(c3c(c1CC=C(C)C)O[C@@]14C(=CC5CC1C(C)(C)OC4(C/C=C(\C)C(=O)O)C5=O)C3=O)OC(C)(CCC=C(C)C)C=C2 (stereo partly specified) |  | 3.55 µM (active) |
| CCCCC/C=C\C/C=C\CCCCCCCCCC(N)=O | -10.4% (inactive) |  |
| NNc1nnc(NN)c2ccccc12 | 34.2% (inactive) |  |
| CC(=O)N1CCN(Cc2cc(=O)oc3cc(C)ccc23)CC1 | 18.6% (inactive) |  |
| COC(=O)N[C@@H](c1ccccc1)[C@]1(C(=O)OC)CCCC1=O | -27.3% [at 8.59 µM] (inactive) |  |
| CN1C(=O)CN2CCc3ccccc3C2c2cc(Cl)ccc21 (stereo unspecified) | -3.29% (inactive) |  |
| CCCCOCC1CN(CCCC)S(=O)(=O)c2c(Oc3ccc(F)cc3)cccc2O1 (stereo unspecified) | -22.2% (inactive) |  |
| CC12C=C(C=Cc3ccc(F)cc3)C(C)(C1)C(c1ccc(F)cc1)CC2=O (stereo unspecified) | 8.67% [at 8.59 µM] (inactive) |  |

| Molecule | activity change, negative = inhibition | Potency |
| --- | --- | --- |
| CCCCC[C@H](O)/C=C/[C@@H]1[C@@H](CC(=O)CCC(=O)O)[C@@H](O)C[C@H]1O | -3.98% (inactive) |  |
| COCOCCn1cc(CN2CCS(=O)(=O)N(Cc3ccc(-c4cccc(N(C)C)c4)cc3)C(CC(C)C)C2=O)nn1 (stereo unspecified) | 4.51% (inactive) |  |
| FCOC(C(F)(F)F)C(F)(F)F | 22.4% (inactive) |  |
| FC(F)(F)c1ccc(-c2nn3ncccc3c2-c2ccnc(Nc3ccc4c(c3)OCCO4)n2)cc1 | -23.2% (inactive) |  |
| O=C(O)C1CCN(c2ncnc3ccc(-c4ccccc4C(F)(F)F)cc23)CC1 |  | 112 µM (active) |
| COc1ccc2[nH]cc(CCNc3ncnc4ccc(-c5ccccc5CN(C)C)cc34)c2c1 |  | 10 µM (active) |
| CCOC(=O)CN1C(=O)NC(c2cccs2)C(C(=O)OC)=C1C (stereo unspecified) | -16.9% [at 8.59 µM] (inactive) |  |
| N#Cc1ccc2c(c1)C[C@]1(CCCCN3C(=O)c4ccccc4C3=O)OC3=C(C(=O)OC4(CCCCC4)C3)[C@H]2O1 | 9.87% [at 8.59 µM] (inactive) |  |
| C[C@H](CO)NS(=O)(=O)c1ccc(Br)cc1F | 10.2% (inactive) |  |
| C=C(C)C1CC=C(C)C(O)C1 (stereo unspecified) | 0.898% (inactive) |  |
| Nc1nc2nc(Cl)[nH]c2c(=O)[nH]1 | 7.94% (inactive) |  |
| CC(C)[C@H]1COCCS(=O)(=O)N1Cc1ccccc1-c1cccc2c1sc1ccccc12 | -18.2% (inactive) |  |
| CCOC(=O)CN1C(=O)NC(CCc2ccccc2)C(C(C)=O)=C1C (stereo unspecified) | 3.64% [at 8.59 µM] (inactive) |  |
| CCOC(=O)CCN1C(=O)[C@@H]2[C@H]3[C@H](O)[C@H](O)CC(=NOCC(C)C)[C@@H]3CC[C@H]2C1=O | -10.9% [at 8.59 µM] (inactive) |  |
| O=C(OCCN1CCOCC1)C1(c2ccccc2)CCCCC1 |  | inactive and 31.6 µM (active) |
| CC/C=C\C/C=C\C/C=C\C/C=C\C/C=C\C/C=C\CCC(=O)NC(C)C(=O)O (stereo unspecified) | 4.32% (inactive) |  |
| COC(=O)C1(C(C)=O)CC2=CC[C@H]3C(=O)N(c4ccccc4)C(=O)[C@H]3[C@@H]2Cc2ccccc2[C@@H]1C[N+](=O)[O-] (stereo partly specified) | inactive |  |
| Cc1cc2oc(=O)cc(CN(C)Cc3ccccc3)c2cc1Cl | 32.3% (inactive) |  |
| CC[C@H](C)[C@H](NC(=O)[C@@H](N)CCC(=O)O)C(=O)N[C@@H](CC(C)C)C(=O)N[C@@H](CC(=O)O)C(=O)N[C@H](C(=O)N1CCC[C@H]1C(=O)N[C@@H](CO)C(=O)N[C@H](C(=O)O)[C@@H](C)O)C(C)C | -3.43% (inactive) |  |

| Molecule | activity change, negative = inhibition | Potency |
| --- | --- | --- |
| CC[N+]1(CCOC(=O)C(O)(c2ccccc2)c2ccccc2)CCCCC1 | 2.06% (inactive) |  |
| C=CCN1C(=O)N(Cc2ccccc2)c2ccccc2S1(=O)=O | 11% (inactive) |  |
| O=S1(=O)CC(N2CCC(Cc3ccccc3)CC2)CN1Cc1ccccc1 (stereo unspecified) | 2.7% (inactive) |  |
| H-EHIPA-OH | 6.8% (inactive) |  |
| C[C@H]1C/C=C/[C@@H]2[C@@H]3O[C@]3(C)[C@@H](C)[C@H]3[C@H](Cc4ccccc4)NC(=O)[C@]32OC(=O)O/C=C/[C@](C)(O)C1=O |  | 0.251 µM (active) |
| CCN(CCNC(=O)[C@H]1C=C(OC)C(=O)C[C@@H]2c3ccccc3C[C@]12C)C(C)=O | 0.4% [at 8.59 µM] (inactive) |  |
| CCCCN1CC(COc2ccccc2)Oc2cccc(F)c2S1(=O)=O (stereo unspecified) | 21.2% (inactive) |  |
| CN1CCC(n2cnc(-c3ccc(F)cc3)c2-c2ccnc(N)n2)CC1 |  | 17.7 µM (active) |
| C[C@@H]1C[C@H]2CC[C@H](O2)[C@H](C)C(=O)O[C@@H](C)C[C@@H]2CC[C@@H](O2)[C@@H](C)C(=O)O[C@H](C)C[C@H]2CC[C@H](O2)[C@H](C)C(=O)O[C@@H](C)C[C@@H]2CC[C@@H](O2)[C@@H](C)C(=O)O1 |  | 0.631 µM (active) |
| CCOC(=O)C1C/C(=C\C(C)=O)c2cccc(C(F)(F)F)c2O1 (stereo unspecified) | 6.48% (inactive) |  |
| CCOC(OCC)OCC | 4.67% (inactive) |  |
| OC[C@H]1O[C@H](C#Cc2ccccc2)C=C[C@H]1O | 19.6% [at 8.59 µM] (inactive) |  |
| CSc1ccccc1N1CCN(CCCCCC(=O)NC2CCCc3ccccc32)CC1 (stereo unspecified) |  | 10 µM (active) |
| O=C(Nc1cccc(C(=O)N2CCCC2)c1)c1ccccc1 | 18.3% (inactive) |  |
| CC(C)(C)OC(=O)Nc1ccc(OCc2cn(CC(=O)c3ccc(O)cc3)nn2)cc1 | 17.5% (inactive) |  |
| O=C(O)C[C@@H]1NC(=O)[C@H](Cc2ccccc2)NC1=O | 2.12% (inactive) |  |
| CC[C@@]12C=C(/C=C/c3ccccc3)[C@](CC)(C1)[C@H](c1ccccc1)CC2=O | -11% (inactive) |  |
| C[C@@]12CC[C@H]3[C@@H](CC[C@]4(O)C[C@H](O)CC[C@@]34C=O)[C@]1(O)CC[C@@H]2C1=CC(=O)OC1 |  | 1 µM (active) |
